These results are taken from ChEMBL document CHEMBL3988442, “University of Dundee, Small-Polar-MMV Screening Library” (2021).

About 1,200 (3.2%) of roughly 38,000 compounds showed an effect of 50% or more. The median lay at about -58%. For the sample, strong results were picked, then their nearest neighbours and some compounds at random.

The test system of the assay is Plasmodium falciparum. Briefly: Calibr Malaria Delayed Death Assay SOP. The assay is classed as functional, organism-based. Also on record: scale not given: in the data most compounds retested in dose-response had high values. To be noted: concentration 4.99e-06 (unit not given; other assays of the set use mol/L).
In the case of `CNc1cc(C)nc(-c2cc(NC)nc3[nH]ccc23)n1`, the “Percent Effect” value is on record as 49.01%.
With `Cc1ccc(-c2cn3c(n2)CO[C@@H](CNCc2nccn2C)C3)cc1`, the “Percent Effect” value came to 87.31%.
Next, `Fc1cnc(N2CCCC3(CN(Cc4cccs4)CCO3)C2)nc1.O=C(O)C(F)(F)F` (stereo not drawn): -85.22%; `Cc1n[nH]c2ncc(CNC3CCN(Cc4ccccn4)CC3)cc12.Cl`: -31.75%.
Consider `Cc1oncc1C(=O)NCC1(O)CCc2ccccc2C1` (stereo not drawn), for which the “Percent Effect” value is -85.49%.
With `Cc1cccc(NC(=O)N2CCn3cnc(COCC4CC4)c3C2)c1` the figure was -185.1%.
Next, `O=C(NC[C@H]1CCCC[C@H]1O)c1cccc2[nH]c(-c3cccs3)nc12`: -57.07%; `COCCN1CCc2nc(SCc3ccc(F)cc3)[nH]c(=O)c2C1`: -62.28%.
With `C=C(C)CN1CCN(CCC(=O)Nc2ccccc2C(N)=O)CC1` the figure was 11.76%; with `Fc1cccnc1N1CCCC(c2nccs2)C1` (stereo not drawn), -23.64%.
In the case of `O=C1[C@H]2CC[C@H](CN(c3ncnc4ccsc34)C2)N1CC1CC1`, the “Percent Effect” value is on record as -91.86%.
Next, `O=C(NC1CC2(CCN(CCO)CC2)c2ccccc21)c1ccno1.O=C(O)C(F)(F)F` (stereo not drawn): -16.34%; `Cc1cnn(CCNCC(O)c2ccc3c(c2)OCCO3)c1` (stereo not drawn): -44.13%; `Cc1ccc(-n2ncc3c2CCCC3N)cc1C` (stereo not drawn): 5.746%.
Next, `O=S(=O)(C1CC1)N1CCc2ncnc(N3CCOCC3)c2CC1`: -72.08%; `CN(CCc1ccccn1)Cc1nccn1Cc1ccccc1`: 56%.
As to `Cl.NC(CC1CCCCC1)c1ccccc1` (stereo not drawn), the “Percent Effect” value worked out at 55.85%.
Next, `CCc1nc(C)c(C(=O)N[C@@H]2c3ccccc3C[C@@H]2O)o1`: -65.76%; `NCCc1nc(N(Cc2cncs2)C2CC2)c2ccccc2n1`: -36.69%.
With `CC(C)c1nn(C)c(Cl)c1CNCC(=O)N1CCN(C)CC1.Cl` the figure was -109.8%.
As to `COCCN(C)c1nc(-c2ccncc2)nc2c1CCN(C(C)=O)C2`, the “Percent Effect” value is given as -64.34%.
Next, `N#Cc1ccc(NCc2cccc(OCC3CCCO3)c2)nc1` (stereo not drawn): -77.93%; `O=S(=O)(CCCN1CCCC1Cn1cncn1)c1ccccc1` (stereo not drawn): -135.1%.
With `COCC1CC2(CCN(Cc3nccs3)CC2)CN1Cc1ccccn1.O=C(O)C(F)(F)F.O=C(O)C(F)(F)F.O=C(O)C(F)(F)F` (stereo not drawn) the figure was -3.583%.
Regarding `c1cc(-c2cnccn2)cc(-c2ccn(CCCN3CCCCC3)n2)c1`, the “Percent Effect” value is 18.71%.
On to `COCCN(Cc1ccccc1Cl)c1nc(CCN)nc2ccccc12`, for which the “Percent Effect” value came to 89.02%.
With `Cc1cccc(C(C)NCC2CCS(=O)(=O)CC2)c1` (stereo not drawn) the figure was 7.654%; with `COc1cccc(CN(C)Cc2nc(C(C)C)no2)c1`, -65.15%.
With `CCN1CCCC(CNC(=O)CCc2ccc(OC)c(F)c2)C1` (stereo not drawn) the figure was -76.38%.
Consider `COCC[C@]1(O)CCN(c2ncc(Cl)cc2F)C[C@H]1C`, for which the “Percent Effect” value was -23.85%.
For the molecule `C[C@]1(O)CN(Cc2cscn2)CC[C@@H]1Oc1cccc(F)c1`, the “Percent Effect” value is on record as -10.93%.
Next, `CCC(CNS(C)(=O)=O)Oc1ccccc1C` (stereo not drawn): -141.4%; `CC1CCN(CCCNS(=O)(=O)c2cc(F)cc(F)c2)CC1.Cl`: 61.9%; `NC1(C(=O)NCC2CCCN(Cc3ccccc3F)C2)CCCC1` (stereo not drawn): 85.42%.
With `CO[C@H]1CNC[C@@H]1NC(=O)c1cc(C)nc2c(C)c(C)ccc12` the figure was -1.359%.
With `O=C(CCc1cccs1)Nc1ccnn1C1CCS(=O)(=O)C1` (stereo not drawn) the figure was -51.38%; with `Cc1ccc(-c2cn[nH]c2C2CCCN(c3cc(N)ncn3)C2)cc1` (stereo not drawn), -38.82%; with `CN(Cc1nnc(C2CCC2)o1)C(C(N)=O)c1cccc(F)c1` (stereo not drawn), -103%.
On to `CC(C)c1cc(-c2cnn(C)c2C2CC2)c(C#N)c(N)n1`, for which the “Percent Effect” value is recorded as -61.18%.
Next, `COc1ccccc1C1(CNCc2ccc(C#N)cc2)CCOCC1`: 76%.
With `CCNc1ncc(CN(CCN(C)C)Cc2ccc(C)s2)cn1` the figure was 37.82%.
Regarding `N#Cc1ccc(OC[C@]23COC[C@H]2CN(Cc2ccccn2)C3)nc1`, the “Percent Effect” value is given as -50.77%.
With `CCOCC(=O)Nc1cccnc1-n1ccnc1C` the figure was -153.7%.
Next, `CCN(CC)S(=O)(=O)CC(=O)N1CCc2ccc(F)cc21`: -118.6%; `COCCNC(=O)Cn1cc2c(n1)c(C)nn2C`: -119.4%; `CCc1cnc(C)nc1N1CCC(Cc2cccc(C(=O)O)c2)C1` (stereo not drawn): -30.8%.
With `CC(C)n1nc(CN2CCCC2)c2c1CN(CC1CC1)CC2.O=C(O)C(F)(F)F.O=C(O)C(F)(F)F` the figure was 54%; with `O=C(c1ccc(=O)[nH]c1)N1CCCC1c1nc2cc(F)ccc2[nH]1` (stereo not drawn), -157.5%.
For `O=C(c1cccnc1)N1CCC2(CC1)CCN(Cc1ccccn1)C2=O`, the “Percent Effect” value is -24.21%.
With `c1cncc(-c2ccc3c(c2)CCC32CCNCC2)c1` the figure was 86.19%.
Consider `CCn1c(C)cc(C(=O)N2CCC(Nc3ccc(C)nn3)CC2)c1C`, for which the “Percent Effect” value is reported as -49.09%.
With `Cc1noc(C)c1CN1CCCC1C(=O)OCc1ccccc1` (stereo not drawn) the figure was -68.08%.
Consider `COCCc1nnc(NC(=O)CCCc2ccccc2)o1`, for which the “Percent Effect” value came to -177.1%.
Next, `Cc1nc[nH]c1CN1CCCN(c2nc3ccccc3s2)CC1`: 54.13%; `FC(F)(F)c1ccc2nc([C@H]3CCN(C4CCC4)C3)[nH]c2c1`: 5.22%.
For `CN(Cc1ccc(C#N)cc1)CC1CCS(=O)(=O)C1` (stereo not drawn), the “Percent Effect” value is given as -39.39%.
Next, `O=C(O)C(F)(F)F.O=C(O)C(F)(F)F.c1cnc(N2CCCC3(CCN(c4ncccn4)C3)C2)nc1` (stereo not drawn): -228.4%; `Cc1ccccc1C(=O)N1CCCn2cnc(CN3CCCC3=O)c2C1`: -111.5%; `CCOc1ccc2ccccc2c1CNCC1CCNCC1.Cl.Cl`: 91.29%.
With `CN(C)Cc1nc(-n2cnc(C(=O)NC3CCCC3)c2)n2ccccc12` the figure was 8.682%.
Next, `COc1cc(Cl)ccc1C(=O)N1CCCC(c2cc(C)[nH]n2)C1` (stereo not drawn): -107.6%.
Take `CC(c1nc(C2CC2)no1)N1CCN(CCN2CCCC2=O)CC1` (stereo not drawn): the “Percent Effect” value was -34.43%.
With `O=C(NC1CCS(=O)(=O)C1)c1cc(Sc2ncccn2)ccn1` (stereo not drawn), the “Percent Effect” value amounted to -115.2%.
With `CCN(CC)C(=O)c1c(Cl)cnn1CC` the figure was -101.8%; with `CC1(C)CC(N(Cc2cccnc2)Cc2cccc(F)c2)CC(C)(C)N1.O=C(O)CC(O)(CC(=O)O)C(=O)O`, 75.47%; with `O=C(c1cc(F)cc2[nH]cnc12)N1CCCCC1Cn1cccn1` (stereo not drawn), -30.08%.
Consider `COc1ccc(-c2nnc(CNCCn3cc(C)cn3)o2)cc1`, for which the “Percent Effect” value is -61.63%.
Next, `O=C(c1ccnc(CC2COc3ccccc3C2)c1)N1CCCC1` (stereo not drawn): -41.96%; `COc1ccc(S(=O)(=O)NCC(c2cccn2C)N(C)C)cc1F` (stereo not drawn): -0.0752%.
With `Cc1ccc(C(F)(F)F)cc1NC(=O)C1CCCN1` (stereo not drawn) the figure was -141.5%; with `Cc1ccc(CN2CCC3(CC2)CCN(Cc2ccoc2)CC3)cc1.O=C(O)C(F)(F)F.O=C(O)C(F)(F)F`, 92.5%; with `CN(C)C1CCCN(C(=O)NCCc2cc(F)ccc2F)C1` (stereo not drawn), -83%.
With `CS(=O)(=O)CCCNC1(c2ccc(Br)cc2)CCC1` the figure was 77.64%; with `CC(C)CN1C[C@H]2N(c3ncccn3)CCC[C@@]2(C(=O)NCC2CC2)C1`, -72.47%.
As for `COc1ccc(-c2cc(N)ccn2)c(OC)c1OC`, the “Percent Effect” value is -13%.
Regarding `Cc1ccnc(N2CCN(C[C@]3(O)CCCN4CCCC[C@@H]43)CC2)c1`, the “Percent Effect” value is listed as 7.79%.
Next, `COc1ccccc1CC(C)CC(=O)NC(C)C` (stereo not drawn): -116.6%.
With `C=C(C)COc1ccccc1CNCCc1c[nH]cn1` the figure was 4.371%; with `Cc1cc2[nH]c(=O)oc2cc1S(=O)(=O)N1CCC(N2CCCC2=O)CC1`, -16.02%.
With `CCC1CN(CC(=O)NCCN2CCCC2)c2ccccc2S1` (stereo not drawn) the figure was 62.37%.
For the molecule `O=C(NCc1ccco1)[C@@H]1CCO[C@@H]2CCN(c3ncccn3)C[C@H]21.O=C(O)C(F)(F)F`, the “Percent Effect” value is recorded as -31.43%.
As to `Cc1cccc(CNC(CN2CCN(C)CC2)c2ccccc2)c1` (stereo not drawn), the “Percent Effect” value was found to be 83.13%.
Next, `O=C1Nc2ccccc2/C1=C1\CCCCN1`: -131%; `CN1CCCC1c1ccc(C(=O)Nc2c3c(nn2C)CCC3)s1` (stereo not drawn): -68.39%.
Turning to `CCCc1nc(CN2CCCC2Cn2cncn2)no1` (stereo not drawn), the “Percent Effect” value was determined as -44.73%.
With `CCN1CCCN(S(=O)(=O)c2cc3ccccc3o2)CC1` the figure was 83.88%.
Next, `COc1ccc(N2CCN(Cc3noc(CC(C)C)n3)C(C)C2=O)cc1` (stereo not drawn): -89.75%.
With `CN(C)C(=O)c1cnc2n1CCN(Cc1cccc(C#N)c1)C2.O=C(O)C(F)(F)F` the figure was -58.91%.
Regarding `O=C1NCCCCC1Sc1ccc(F)cc1F` (stereo not drawn), the “Percent Effect” value is -40.24%.
With `Cc1nc(CN2CCCC2Cn2cccn2)nc2ccccc12` (stereo not drawn) the figure was 55.28%.
For the molecule `Cc1cccc(NC(=O)C2(n3cnnn3)CCCCC2)n1`, the “Percent Effect” value is -65.2%.
With `CN(Cc1ccccn1)C1CCC[C@@H]2CN(CC3CC3)C[C@H]12.O=C(O)C(F)(F)F.O=C(O)C(F)(F)F` (stereo partly drawn) the figure was 68.03%; with `CN(C)c1ccc(C(=O)NCC2(c3ccccc3)CCOCC2)cc1`, -48.74%; with `O=C(CCC(=O)NCc1cccc(Br)c1)NCCN1CCCC1`, -111.7%.
As for `COCC(=O)N1Cc2ccnn2CC(COCCN(C)C)C1.O=C(O)C(F)(F)F.O=C(O)C(F)(F)F` (stereo not drawn), the “Percent Effect” value is recorded as -13.35%.
Next, `Clc1cc(NCc2ccncc2)nc2[nH]ccc12`: 63.3%.
Next, `COc1ccc(CN(CCC#N)CCN2CCOCC2)cc1OC`: -48.91%; `O=C1OCCN1CCCN1CCCC1c1ccc(O)cc1` (stereo not drawn): -1.685%; `Cc1nc(N(C)C)nc2c1COCC21CCN(C(=O)C2CC2)C1` (stereo not drawn): -124.4%.
Next, `FC(F)(F)c1cccc(OC2CCN(Cc3c[nH]cn3)CC2)c1`: 48.24%.
`O[C@H]1CC[C@@H](Cc2cc(-c3ccccn3)on2)O[C@@H]1CNCC1CC1`: the “Percent Effect” value was -74.71%.
With `Cc1c(C)n(CC(O)CN2CCC(O)CC2)c2c(Cl)cccc12` (stereo not drawn) the figure was 43.5%; with `COc1ccc(CNc2c(N3CCN(C)CC3)c(=O)c2=O)cc1`, -162.8%; with `Cc1cc(C[C@@H]2CCC[C@H]2NCc2c[nH]nc2-c2ccccc2)on1.O=C(O)CC(O)(CC(=O)O)C(=O)O`, 55.35%.
With `CNC(=O)c1ccc(CNC(=O)c2ccc(Cl)cc2F)cc1` the figure was -28.69%.
With `CC(C)c1cc(NC(=O)CN2CCC(N3CCCCC3)CC2)on1` the figure was -41.68%; with `O=C(CCNS(=O)(=O)c1ccc(F)cc1)NCc1ccoc1`, -96.77%; with `c1ccc(-c2cc(CN3C[C@@H]4CC[C@H](C3)N(CC3CCC3)C4)on2)cc1`, 88.08%.
